Results from PubChem BioAssay (NCATS).
Inconclusive results are not listed. Activity calls are given as the source filed them. The call rests on the fitted dose curve; in most records, active means well fitted cell-killing curve with a large enough effect; inconclusive means small, poorly fitted or top-dose-only effect; inactive means flat fitted curve, though single readings scatter.

Experiments:
[1] = Cell Viability - LYMP2-025 (AID 976); conditions: LYMP2-025 lymphoblastoid cell viability; series mostly up to 92.2 µM
Outline: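 Seed 2500 LYMP2-025 cells/well; 5 hr at 37 C; add compound; 24 hr at 37 C; add CellTiter-Glo; 30 min RT; read luminescence. AC50 from Hill-modelled concentration-response.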

[2] = Cell Viability - LYMP2-002 (AID 977); conditions: LYMP2-002 lymphoblastoid cell viability, qHTS; series mostly up to 92.2 µM
Outline: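 Luminescent ATP readout (CellTiter-Glo, 30 min room temperature) after 24 h compound exposure at 37 C of a human lymphoblastoid line, 2500 cells/well. AC50 values derived by standard Hill fitting of qHTS concentration-response data.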

[3] = Cell Viability - LYMP2-006 (AID 978); conditions: LYMP2-006 lymphoblastoid cell viability, qHTS; series mostly up to 92.2 µM; further: nearly all actives have a fitted effect of over 60% in size
Outline: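 In this cytotoxicity screen, the human lymphoblastoid line grew in complete medium with test compounds for 24 hr at 37 C. Cellular ATP served as the viability signal.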

[4] = Cell Viability - LYMP2-008 (AID 980); conditions: LYMP2-008 lymphoblastoid cell viability, qHTS; series mostly up to 92.2 µM; further: nearly all actives have a fitted effect of over 60% in size
Outline: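 qHTS, human lymphoblastoid line, 2500 cells/well; 5 hr preincubation, 24 hr compound, 37 C. CellTiter-Glo ATP luminescence. AC50 via Hill equation. Tetraoctylammonium bromide positive control.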

[5] = Cell Viability - LYMP2-010 (AID 981); conditions: LYMP2-010 lymphoblastoid cell viability, qHTS; series mostly up to 92.2 µM; further: nearly all actives have a fitted effect of over 55% in size
Outline: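 Luminescent ATP signal (CellTiter-Glo) served as the viability read-out. Cells of the human lymphoblastoid line were treated with compound over a concentration range for 24 hours at 37 C, and AC50 values came from Hill-equation modeling.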

[6] = Cell Viability - LYMP2-012 (AID 982); conditions: LYMP2-012 lymphoblastoid cell viability qHTS; series mostly up to 92.2 µM;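 further: cellular ATP by luciferase luminescence where a drop means cytotoxicity; cells exposed to compound for one day before reading; nearly all actives have a fitted effect of over 55% in size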
[7] = Cell Viability - LYMP2-014 (AID 983); conditions: LYMP2-014 lymphoblastoid cells, viability qHTS; series mostly up to 92.2 µM; further: nearly all actives have a fitted effect of over 50% in size
Outline: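 Luminescent ATP signal (CellTiter-Glo, 30 min at room temperature) serves as the viability read-out after 24 hr compound exposure at 37 C. Cells were seeded at 2500 per well and settled 5 hr beforehand.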

[8] = Cell Viability - LYMP2-016 (AID 984); conditions: LYMP2-016 lymphoblastoid cell viability, qHTS; series mostly up to 92.2 µM; further: nearly all actives have a fitted effect of over 55% in size
Outline: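 Concentration-dependent ATP depletion measured in LYMP2-016 lymphoblastoid cells, 24 h, 37 C; luciferase-based luminescent detection; Hill-equation AC50.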

[9] = Cell Viability - LYMP2-018 (AID 985); conditions: LYMP2-018 lymphoblastoid cells, viability (qHTS); series mostly up to 92.2 µM; further: nearly all actives have a fitted effect of over 50% in size
Outline: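 Luminescent ATP signal (CellTiter-Glo, read after 30 min at room temperature) reports viable cells after 24 hr compound treatment at 37 C. Concentration-response data were fitted to the standard Hill equation for AC50.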

[10] = Cell Viability - LYMP2-007 (AID 979); conditions: LYMP2-007 lymphoblastoid cell viability; series mostly up to 92.2 µM;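 further: cells exposed to compound for 24 h before reading; nearly all actives have a fitted effect of over 60% in size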
Outline: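 Luminescent ATP signal (CellTiter-Glo) serves as the viability read-out after 24 hr compound treatment of lymphoblastoid cells in complete medium at 37 C. Concentration-response data were fitted to the Hill equation to give AC50 values.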

Measured: Potency

O=c1[nH][nH]c(=O)c2cc([N+](=O)[O-])ccc12
not listed: [10]
inactive: all other assays above

CCOC(=O)C(C)C(C)=O (stereo not given)
not listed: [2]
inactive: all other assays above

Cc1cc(C)cc(N)c1
not listed: [10]
inactive: all other assays above

CC(C)(C)OCC1CO1 (stereo not given)
not listed: [2] | [9]
inactive: all other assays above
